We go through seven compounds from PubChem BioAssay (NCATS).

Each structure is given as a SMILES string. Several values for one entry are separate records, joined by “and”; a condition that tells them apart may be missing. Identical values can stand only once. A number with no mark means an inactive call. Inconclusive results are not listed. Activity calls are given as the source filed them. Unless noted, calls come from the whole dose curve; as a rule, active = well fitted curve in the direction sought with a large enough effect; inconclusive = small, poorly fitted or top-dose-only effect, or another doubt; inactive = no such curve, though single readings can be large; an effect the other way counts as inactive or inconclusive.

The target in experiment [1] is Guanine nucleotide-binding protein G(i) subunit alpha-1 (Homo sapiens) (UniProt P63096). Put plainly: qHTS Assay for Inhibitors of RGS12 GoLoco Motif Activity (Green Fluorophore) (AID 879).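 Note: 0% = labeled peptide with Gαi1 and full inhibition = labeled peptide alone without protein; negative values mean loss of peptide binding seen as reduced polarization.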 In a few lines: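 A drop in FITC polarization marked displacement of the FITC-tagged RGS12 GoLoco peptide (10 nM) from Gαi1 (50 nM). Compounds were incubated 10 min at room temperature in Tris pH 7.5 buffer containing 150 mM NaCl, 0.1 mM GDP and 0.05% NP40; unlabeled peptide titration served as control.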
Guanine nucleotide-binding protein G(i) subunit alpha-1 (Homo sapiens), sequence (P63096 whole entry, looked up): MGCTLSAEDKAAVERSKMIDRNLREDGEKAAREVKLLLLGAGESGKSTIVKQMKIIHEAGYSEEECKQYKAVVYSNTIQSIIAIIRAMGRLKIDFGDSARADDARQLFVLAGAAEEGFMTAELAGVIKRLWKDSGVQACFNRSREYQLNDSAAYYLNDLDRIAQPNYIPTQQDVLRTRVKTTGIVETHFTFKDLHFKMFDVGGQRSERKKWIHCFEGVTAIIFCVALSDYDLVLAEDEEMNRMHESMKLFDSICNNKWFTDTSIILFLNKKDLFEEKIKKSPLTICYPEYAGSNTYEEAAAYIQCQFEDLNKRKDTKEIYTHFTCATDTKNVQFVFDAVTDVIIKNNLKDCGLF

The target of experiment [2] is Cytochrome P450 2C9 (Homo sapiens) (UniProt P11712). Kind of experiment: qHTS Assay for Inhibitors and Substrates of Cytochrome P450 2C9 (AID 883). Note: nearly all actives have a fitted effect of over 60% in size. Note: potency is the fitted concentration of half-maximal effect. In a few lines:
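A luminogenic readout tracked human CYP2C9 (10nM) converting deoxyluciferin (100uM, at KM) in 25mM KPO4 during 60 min at 37C with regenerated NADPH. Values normalized to 57uM sulphaphenazole as complete inhibition.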
In general terms: In qHTS, concentration-response curves come from the screen itself.

The target in experiment [3] is Cytochrome P450 3A4 (Homo sapiens) (UniProt P08684). Kind of experiment: qHTS Assay for Activators of Cytochrome P450 3A4 (AID 885). Note: nearly all actives have a fitted effect of over 65% in size. In short, it runs like this: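 Human CYP3A4 dealkylates Luciferin-PPXE to luciferin, which luciferase detection converts to light. Substrate was at its KM (25uM), buffer 200mM KPO4, reaction 60 min at RT.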
Cytochrome P450 3A4 (Homo sapiens), sequence (P08684 whole entry, looked up): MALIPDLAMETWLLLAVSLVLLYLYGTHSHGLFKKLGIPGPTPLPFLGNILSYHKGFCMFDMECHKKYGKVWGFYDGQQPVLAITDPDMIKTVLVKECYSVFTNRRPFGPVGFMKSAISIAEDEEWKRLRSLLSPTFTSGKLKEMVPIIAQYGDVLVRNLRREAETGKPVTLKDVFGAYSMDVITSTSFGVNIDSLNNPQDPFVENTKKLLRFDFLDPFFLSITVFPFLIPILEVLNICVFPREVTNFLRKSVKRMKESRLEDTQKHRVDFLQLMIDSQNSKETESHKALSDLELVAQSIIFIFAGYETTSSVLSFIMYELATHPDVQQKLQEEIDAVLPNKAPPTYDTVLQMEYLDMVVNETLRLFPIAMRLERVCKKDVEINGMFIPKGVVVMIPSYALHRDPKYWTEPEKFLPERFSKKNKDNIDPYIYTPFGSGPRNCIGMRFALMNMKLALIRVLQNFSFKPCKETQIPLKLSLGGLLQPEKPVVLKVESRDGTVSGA
The nature of experiment [4]: qHTS Assay for Identification of Small Molecule Antagonists for NFkB Signaling Pathway (AID 895; active = well fitted inhibition curve with a large enough effect in the signal ratio, with a control signal flat, not every such curve was filed as active; the % refers to the signal ratio; note: potency is the fitted concentration of half-maximal effect). In short, it runs like this: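 NFkB-bla ME-180 cervical carcinoma cells with beta-lactamase reporter under NFkB response element; compounds added, then TNF alpha at 10 pM final (EC50), 5 h at 37 C. LiveBLAzer substrate 2 h, room temperature; emission 460/530 nm at 405 nm excitation.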

Experiment [5] can be described thus: Confirmation and Secondary Assay for Modulators of Hemoglobin Beta Chain Splicing at IVS2 654 locus (AID 910).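 Note: per-well total GFP intensity by laser scanning cytometry after 2-day treatment; % of control where 0% means no effect.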 In a few lines:
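HeLa cells stably carrying EGFP interrupted by mutant beta-globin IVS2-654 intron (CMV-driven) were treated with compound for 2 days at 37C; corrected splicing was scored as total peak GFP intensity per well (488 nm excitation, 500-520 nm emission).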

The target in experiment [6] is Cytochrome P450 3A4 (Homo sapiens) (UniProt P08684). Put plainly: qHTS Assay for Inhibitors and Substrates of Cytochrome P450 3A4 (AID 884). Note: % is set by controls: 0 for no effect and ±100 for the full control effect; nearly all actives have a fitted effect of over 50% in size. In a few lines:
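Luminescent readout of luciferin produced by CYP3A4 (20 nM) dealkylation of Luciferin-PPXE, 25 uM (its KM). NADPH-driven reaction ran 60 min at RT after 10 min compound preincubation; data scaled to 57 uM ketoconazole as 100% inhibition.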

Experiment [7] deals with Cytochrome P450 2D6 (Homo sapiens) (UniProt P10635). Put plainly: qHTS Assay for Inhibitors and Substrates of Cytochrome P450 2D6 (AID 891). Note: potency is the fitted concentration of half-maximal effect; nearly all actives have a fitted effect of over 60% in size. In short, it runs like this:
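Luminescent read-out of luciferin formed by 5 nM human CYP2D6 demethylating 30 uM Luciferin-ME EGE (Km level) over 60 min at room temperature after NADPH regeneration addition. Data normalized to full inhibition by 1.43 uM quinidine.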

Experiment [8] is described as follows: Cellular Toxicity (caspase-3) Jurkat (AID 655).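 Note: cells exposed to compound for 16 h at 37 °C before reading.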 Note: potency is the fitted concentration of half-maximal effect. In short, it runs like this:
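Caspase 3/7 activation is scored as increased luminescence in Jurkat cells cultured with compound for 16 hours in complete medium. AC50 values come from Hill fits of qHTS concentration-response data normalized to DMSO and 100 uM tamoxifen controls.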

Experiment [9] is described as follows: Cellular Toxicity (caspase-3) HUV-EC-C (AID 656). In a few lines: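 Read-out: luminescence proportional to caspase 3/7 activity, measured 20 min after adding Caspase-Glo 3/7 reagent. Cells (HUV-EC-C) had received compound for 16 hr at 37°C. Increases relative to DMSO and 100 uM tamoxifen gave concentration-response AC50 values.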
A short description of experiment [10]: Cellular Toxicity (caspase-3) SHSY5Y (AID 657). In a few lines: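 Cells plated and incubated 5 h at 37 °C, dosed over a concentration range, incubated 16 h, then given Caspase-Glo 3/7 reagent for 1 h at room temperature before luminescence reading. Staurosporine (10 uM) defined full stimulation.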
A short description of experiment [11]: Cellular Toxicity (caspase-3) BJ (AID 658).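 Note: 0% = DMSO basal and 100% = 10 µM staurosporine.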 In short, it runs like this: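 Plated BJ cells (1000/well) rested 5 hr, received compound for 16 hr at 37 °C, then Caspase-Glo 3/7 reagent for 1 hr at room temperature before luminescence reading.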
Experiment [12] can be described thus: Cellular Toxicity (caspase-3) MRC-5 (AID 659).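 Note: 0% = DMSO basal and 100% = 10 µM staurosporine.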 In short, it runs like this: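 Apoptosis readout in MRC-5 cells: luciferase light generated after caspase 3/7 cleaves a peptide-aminoluciferin substrate, measured post 16 hr compound incubation at 37 °C.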
Experiment [13] is described as follows: Cellular Toxicity (caspase-3) Mesangial (AID 660).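 Note: cells exposed to compound for 16 h before the caspase read.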 In a few lines:
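Luminescent Caspase-Glo 3/7 readout (aminoluciferin substrate cleavage, 20 min RT) after 16 h compound exposure at 37 °C of normal human mesangial cells. Signal increase normalized between DMSO basal and 100 uM tamoxifen; Hill-equation AC50.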

A short description of experiment [14]: Cellular Toxicity (caspase-3) SK-N-SH (AID 661).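 Note: 0% = DMSO basal and 100% = 10 µM staurosporine.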 In short, it runs like this: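 Luminescent Caspase-Glo 3/7 read-out after 16 hr compound exposure of SK-N-SH neuroblastoma cells at 37 °C. Signal increase normalized to DMSO (basal) and 10 uM staurosporine (100%); AC50 from Hill equation fits of qHTS concentration-response data.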
The nature of experiment [15]: Cellular Toxicity (caspase-3) H-4-II-E (AID 663).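 Note: cells exposed to compound for 16 hr before readout.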 In a few lines:
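Caspase 3/7 activation measured in H-4-II-E cells in complete culture medium after 16 hr treatment at 37 °C, using luciferase-coupled substrate readout; AC50 values come from Hill-equation fits of normalized concentration-response data.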

A short description of experiment [16]: Cellular Toxicity (caspase-3) Hek293 (AID 664).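 Note: cells exposed to compound for 16 h at 37 °C before readout.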 The settings on record: HEK293 caspase-3 activation, DMSO = 0%, 100 µM tamoxifen = 100%; at 92.2 µM (top of the series). In a few lines: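 Luminescent Caspase-Glo 3/7 readout (aminoluciferin release) in HEK293 cells after 16 h compound treatment, 37 °C. Normalization: DMSO = basal, 100 uM tamoxifen = 100% stimulation. Concentration-response fitted with standard Hill equation for AC50.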

The nature of experiment [17]: Cellular Toxicity (caspase-3) N2a (AID 665).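 Note: compound exposure lasted 16 h at 37 °C before readout.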 In a few lines: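 Luminescent Caspase-Glo 3/7 readout in N2a mouse neuroblastoma cells after 16 h compound exposure at 37 °C. Signal scaled to DMSO (basal) and 10 uM staurosporine (100%). Concentration-response fitted with Hill equation for AC50.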
Experiment [18] is described as follows: Cellular Toxicity (caspase-3) NIH 3T3 (AID 666). In short, it runs like this:
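NIH 3T3, 1000 cells/well, 5 hr settle then 16 hr compound at 37°C; Caspase-Glo 3/7, 20 min RT, luminescence. DMSO = basal, 100 uM tamoxifen = 100%. Hill-equation AC50, qHTS.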

Experiment [19] can be described thus: Cellular Toxicity (caspase-3) Renal Proximal Tubule (AID 667).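 Note: cells exposed to compound for 16 hours at 37 °C before detection; 0% = DMSO basal and 100% = 10 µM staurosporine.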 In a few lines: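 In qHTS format, rat primary proximal tubule cells seeded at 1000 per well are exposed to compounds for 16 hours at 37 °C. An increase in Caspase-Glo 3/7 luminescence indicates caspase activation.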
Experiment [20] in a line: qHTS Assay for Identification of Small Molecule Agonists for Hypoxia Response Element Signaling Pathway (AID 914; active = well fitted activation curve with a large enough effect in the signal ratio, with a control signal flat, not every such curve was filed as active; the % refers to the signal ratio; note: % of control where 0% means no effect). The settings on record: ME-180 (cervical carcinoma) HRE-bla reporter, beta-lactamase ratio, CoCl2, 17 h; hits give high values. In a few lines:
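qHTS titration; ME-180 HRE-bla cells; EC50 CoCl2 co-treatment, 17 h at 37 degrees Celsius; CCF4 dye, ex 405nm, em 460nm and 530nm; %Activity from ratio; AC50.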

Cytochrome P450 2C9 (Homo sapiens), sequence (P11712 whole entry, looked up): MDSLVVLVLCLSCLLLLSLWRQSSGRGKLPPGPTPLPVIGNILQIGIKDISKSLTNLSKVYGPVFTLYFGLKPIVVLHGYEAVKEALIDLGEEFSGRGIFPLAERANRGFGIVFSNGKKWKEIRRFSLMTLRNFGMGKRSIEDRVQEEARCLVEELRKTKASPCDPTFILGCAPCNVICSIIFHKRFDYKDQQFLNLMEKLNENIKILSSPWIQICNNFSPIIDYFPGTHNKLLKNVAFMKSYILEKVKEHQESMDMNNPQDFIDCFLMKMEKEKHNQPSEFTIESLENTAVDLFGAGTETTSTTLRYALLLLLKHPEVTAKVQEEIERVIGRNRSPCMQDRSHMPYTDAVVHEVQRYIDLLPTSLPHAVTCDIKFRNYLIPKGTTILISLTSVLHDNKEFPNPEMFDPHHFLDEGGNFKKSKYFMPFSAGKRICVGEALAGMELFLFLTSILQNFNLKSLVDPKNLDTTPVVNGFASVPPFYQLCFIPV
Cytochrome P450 2D6 (Homo sapiens), sequence (P10635 whole entry, looked up): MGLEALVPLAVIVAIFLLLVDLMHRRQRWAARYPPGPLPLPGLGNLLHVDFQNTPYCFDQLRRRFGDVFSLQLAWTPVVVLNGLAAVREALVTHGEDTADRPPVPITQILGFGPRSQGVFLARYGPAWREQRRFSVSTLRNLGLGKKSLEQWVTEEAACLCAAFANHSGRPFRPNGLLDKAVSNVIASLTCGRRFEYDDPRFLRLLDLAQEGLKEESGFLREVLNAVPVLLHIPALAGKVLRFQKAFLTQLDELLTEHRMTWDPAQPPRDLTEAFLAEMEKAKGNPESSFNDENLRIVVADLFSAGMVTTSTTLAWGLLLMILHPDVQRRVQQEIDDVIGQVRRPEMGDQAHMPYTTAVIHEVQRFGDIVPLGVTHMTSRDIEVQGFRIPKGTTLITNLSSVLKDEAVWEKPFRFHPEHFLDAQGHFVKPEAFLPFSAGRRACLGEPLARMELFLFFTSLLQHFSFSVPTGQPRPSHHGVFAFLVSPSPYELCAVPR

For `CCN(CC)C(=S)SSC(=S)N(CC)CC`, the outcome in experiment [1] and in experiment [3] was inactive. In addition, the Potency is 2.51 µM (active) and 398 nM (active) in experiment [2]; 7.08 µM (active) in experiment [4]. Further, the Potency result in experiment [5] is “inactive”.
Turning to `NC(=NCc1ccccc1)NC(=O)c1nc(Cl)c(N)nc1N`, the compound was classed as inactive in experiment [1]. Moreover, the Potency result in experiment [6] and in experiment [5] was “inactive” throughout. Moreover, the Potency in experiment [7] is 5.01 µM (active).
On to `CCc1nc(N)nc(N)c1-c1ccc(Cl)cc1`, for which, in [8], the Potency was 31.6 µM (active). Besides, the call in experiment [9], in experiment [10], in experiment [11], in experiment [12], in experiment [13] and in experiment [14] was inactive. For the same compound, the compound was called inactive in experiment [15], in experiment [17], in experiment [18], in experiment [19] and in [2]. Besides, the caspase-3 activation in [16] was 101% (active). Besides, the Potency result in experiment [5] is “inactive”.
As to `COc1c2occc2cc2ccc(=O)oc12`, the Potency result in experiment [8] and in experiment [5] was “inactive” in each case. Moreover, the result in experiment [9], in [10], in experiment [11], in experiment [12], in experiment [13] and in experiment [14] was inactive. Also, the call in [15], in experiment [17], in experiment [18] and in experiment [19] was inactive. In addition, in [16], the caspase-3 activation is 2.24%.
Consider `Nc1ccc(S(N)(=O)=O)cc1`, for which the Potency result in experiment [8] and in [5] was “inactive” each time. The compound was called inactive in experiment [9], in experiment [10], in experiment [11], in experiment [12], in [13] and in experiment [14]. The compound was called inactive in experiment [15], in experiment [17], in [18] and in experiment [19]. Further, the caspase-3 activation in experiment [16] was -1.76%.
On to `NS(=O)(=O)c1cc(C(=O)O)c(NCc2ccco2)cc1Cl`, for which the Potency entry in experiment [8] and in [5] was “inactive” in each case. The outcome in experiment [9], in [10], in experiment [11], in [12], in experiment [13] and in [14] was inactive. The result in experiment [17], in experiment [18] and in experiment [19] was inactive. For the same compound, the caspase-3 activation in experiment [16] was 2.23%. Besides, in experiment [20], the activation is -15.7%.
With `C[C@H](Cc1ccc(O)c(O)c1)[C@@H](C)Cc1ccc(O)c(O)c1`, the result in experiment [1] was inactive. Further, the Potency in experiment [2] was 1.58 µM (active); in experiment [7], 25.1 µM (active); in experiment [4] it was 7.94 µM (active). In [6], the Potency result was “inactive”.
